Source: PubChem BioAssay
SW480 rerep = A quantitative high throughput screen for small molecules that induce DNA re-replication in SW480 colon adenocarcinoma cells; SW480 DNA re-replication, Hoechst DNA content imaging, 48 h; Potency, µM (highest dose often 46.1 µM), for inactives: at the highest dose re-replication activation, hits mostly activators; 340,000 compounds, 1.8% hits; AID 624297, 2012; further: % of control where 0% means no effect; nearly all actives have a fitted effect of over 55% in size
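Readout is total intensity of Hoechst-stained nuclei, excited at 405 nm and collected at 500-530 nm. Compound treatment lasted 48 hr at 37 C in 5% CO2 before staining.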
KB-V1 cytotox = qHTS assay for MDR1-selective chemotherapeutics: Primary screen using the drug-selected MDR subline cells KB-V1. KB-V1 MDR cells viability, CellTiter-Glo, 72 h. Potency, µM (titrated, usually from 46.1 µM), most hits filed as cytotoxic. 400,000 compounds, 3.4% hits; further: on the % scale 0 is the no-effect control and ±100 the full control effect; nearly all actives have a fitted effect of over 60% in size
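KB-V1 cells (P-gp-expressing MDR subline of KB-3-1) in phenol-red-free DMEM with 10% FBS were exposed to library compounds over a concentration series for 72 h at 37 degrees C. Viability read by CellTiter-Glo luminescence; concentration-effect curves fitted after normalization.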
MCF10A rerep = A quantitative high throughput screen for small molecules that induce DNA re-replication in MCF 10a normal breast cells; MCF 10A DNA re-replication, Hoechst nuclear intensity, 48 h; Potency, µM (doses to about 46.1 µM), without a hit: at the top dose activity, positive = re-replication, hits mostly activators; 350,000 compounds, 2.9% hits; further: % of control where 0% means no effect; nearly all actives have a fitted effect of over 50% in size
KB-3-1 tox = qHTS assay for MDR1-selective chemotherapeutics: Primary screen using the parental adenocarcinoma cell KB-3-1 | 400,000 compounds, 1.4% hits | KB-3-1 viability, CellTiter-Glo ATP luminescence, 72 h | AID 1347075, 2019 | Potency, µM (series often up to 46.1 µM), usual class: cytotoxic; further: on the % scale 0 is the no-effect control and ±100 the full control effect; nearly all actives have a fitted effect of over 60% in size
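Parental KB-3-1 adenocarcinoma cells in phenol-red-free DMEM with 10% FBS were pin-treated with compounds at several concentrations, incubated 72 h at 37 °C, and viability read by CellTiter-Glo luminescence; concentration-effect curves were fitted after normalization.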
ELG1 DNA repair = qHTS screen for small molecules that inhibit ELG1-dependent DNA repair in human embryonic kidney (HEK293T) cells expressing luciferase-tagged ELG1; AID 504467, 2011; HEK293T ELG1-luciferase reporter, luminescence, 16 h; DNA damage induced by 5-fluorouridine; Potency, µM (doses to about 46.1 µM), inactives show top-dose activity change, negative = inhibition, hits mostly inhibitors; 330,000 compounds, 2.3% hits; further: on the % scale 0 is the no-effect control and ±100 the full control effect; nearly all actives have a fitted effect of over 55% in size
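DMSO vehicle served as the neutral condition. Each well held 2,000 cells given 5-fluorouridine plus compound; after 16 hr at 37 °C/5% CO2, ONE-Glo was added and luciferase measured 30 min later.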
Numbers without * were called inactive; i = inactive; ? = inconclusive; · = no result given; ! = not confirmed by another sample; [ ] = another dose, or the depositor's remark. An excerpt weighted towards active compounds, which were near 8.1% of everything screened. The call rests on the fitted dose curve; in most records, active means well fitted curve in the direction sought with a large enough effect; inconclusive means small, poorly fitted or top-dose-only effect, or another doubt; inactive means no such curve, though single readings can be large; an effect the other way counts as inactive or inconclusive. Potency means the concentration at half of the fitted maximal effect.

SMILES	SW480 rerep	KB-V1 cytotox	MCF10A rerep	KB-3-1 tox	ELG1 DNA repair
COc1ccc(-c2cc(C(F)(F)F)nc(N3CCN(C)CC3)n2)cc1OC	12.4%	16.4µM*	20.0%	?	?
CC(C)(CNC(=S)NCCc1ccccc1)CNC(=S)NCCc1ccccc1	?	i	23.1µM*	?	?
Cc1cc(C(=O)CSc2nnc(Nc3ccccc3)s2)c(C)n1CC1CCCO1 (stereo not given)	?	?	26.9%	i	18.4µM*
COc1ccc(-c2csc(N3CCN(S(=O)(=O)c4ccc5c(c4)NC(=O)CO5)CC3)n2)cc1	9.2µM*	?	32.9%	?	?
N=C1C(c2nc3ccccc3[nH]2)=C(O)CN1c1ccc(CC(=O)O)cc1	-5.8%	i	0.5%	i	4.7%
O=[N+]([O-])c1ccc(NC(=S)N/C(=N/CS(=O)(=O)c2ccccc2)c2ccccc2)cc1	-2.0%	?	0.4%	i	?
COc1cccc(CN2C(=NC(=O)C3CC3)SC3CS(=O)(=O)CC32)c1 (stereo not given)	14.3%	i	-2.7%	i	0.2%
C[C@@H]1CN([C@H](C)CO)C(=O)CCCn2cc(nn2)CO[C@H]1CN(C)C(=O)Nc1ccc(F)cc1	·	i	·	i	·
COc1ccc(NC(=O)c2ccc(-c3ccc([N+](=O)[O-])cc3)o2)cc1	-10.3%	i	7.8%	i	10.3%
C/C(=N/NC(=O)COc1cc(C)ccc1C(C)C)C(=O)O	8.9%	i	?	i	-5.6%
NNc1nc(Nc2ccccc2)nc(Nc2ccccc2)n1	?	i	?	i	16.4µM*
COC(=O)[C@H](CC(C)C)N(Cc1ccccc1)S(=O)(=O)N(Cc1ccc(OC)cc1)[C@@H](CC(C)C)C(=O)OC	-2.4%	18.4µM*!	10.8%	?	-6.3%
CCCCCOc1ccc(C2c3c(oc4ccccc4c3=O)C(=O)N2c2nc(C)c(C)s2)cc1OCC (stereo not given)	·	i	·	?	·
CCOc1ccc(C2=CS/C(=C(\C#N)c3nnc4n3CCCCC4)N2CC)cc1	0.6%	20.6µM*	1.5%	i	?
CSc1ccc(Cn2c(C)c(C(=O)NCc3cccs3)sc2=O)cc1	·	?	·	i	·
O=C(/C=C/c1ccncc1)c1ccc2c(c1)OCCO2	?	?	?	23.1µM*	?
COc1ccc([C@@H]2C[C@@H](c3ccccc3)Oc3cc(OC)c(OC)c(OC)c32)cc1	-4.0%	?	1.16µM*	i	-6.1%
CCCCCCCNC1=CC(=O)CC(c2ccccc2)C1 (stereo not given)	?	?	18.4µM*	7.31µM*	-5.9%
O=C(Cn1nc2ccccc2n1)N/N=C/c1cc(Cl)cc([N+](=O)[O-])c1O	11.6µM*	i	?	?	?
COC(=O)C1=CN(CC2CCCO2)C=C(C(=O)OC)C1c1ccsc1 (stereo not given)	-19.1%	i	6.0%	i	15.7%
CCc1ccc(/C=N/n2c(C)cc(C)c(C#N)c2=O)cc1	-51.9%	9.2µM*	15.8%	i	11.7%
CSc1ccc(CCNC(=O)CCc2nnc3ccc(N4CCC5(CC4)OCCO5)nn23)cc1	21.1%	i	?	i	9.2µM*
COc1cc(C(=O)NC2CC2)cc(OC)c1OC	·	i	·	i	·
CC(=O)Nc1ccc(S(=O)(=O)N2CCC(C(=O)c3ccc(Cl)cc3)CC2)cc1	-5.5%	i	?	i	18.3µM*
CCc1nn(C(CC)C(=O)NCc2ccc(F)cc2)c(=O)c2cc3occc3n12 (stereo not given)	·	i	·	i	·
SMILES	SW480 rerep	KB-V1 cytotox	MCF10A rerep	KB-3-1 tox	ELG1 DNA repair
O=C1CCc2cc([S+](=O)([O-])Nc3ccc(N[S+](=O)([O-])c4ccc5c(c4)CCC(=O)N5)cc3)ccc2N1	·	i	·	i	·
N#Cc1cc([N+](=O)[O-])ccc1NC(=O)COC(=O)C1CC2CCCC(C1)C2=O (stereo not given)	0.1%	i	7.7%	?	9.2µM*
COc1nc(Nc2ccccc2)nc(OC)n1	?	8.2µM*	?	?	·
CCOC(=O)C1=C(CSc2nc3c(cc2C#N)CN(C)CC3)OC(N)=C(C#N)C1c1ccc(Cl)cc1 (stereo not given)	?	i	25.9µM*	i	-6.1%
Cc1cccc(OCC(=O)NCCc2nc3ccccc3[nH]2)c1C	·	i	·	i	·
COc1cc(NC2CCCCC2O)c2nc(-c3ccc(Cl)cc3)ccc2c1 (stereo not given)	13µM*	?	13µM*	?	-16.2%
NNC(=O)c1sccc1OCc1ccc(F)cc1	-8.4%	?	-8.9%	i	11.1%
COc1cc2c(cc1OC)C1(CCCC1)CNC2c1ccc([N+](=O)[O-])cc1 (stereo not given)	23.1µM*	i	-32.9%	i	?
CCN(CC)S(=O)(=O)c1ccc(OC)c(NC(=O)/C=C/c2ccco2)c1	-2.3%	i	-0.3%	?	23.1µM*
CC(=O)N1CCN(C(=O)CN2C(=O)NC(C)(c3ccc4ccccc4c3)C2=O)CC1 (stereo not given)	-2.6%	i	-3.7%	i	4.2%
CC(C)(C)C(=O)N1CCN(c2nc3ccc(Cl)cc3s2)CC1	-3.6%	i	?	i	?
CCOC(=O)c1cc(Br)c(=O)n2ccccc12	-4.6%	14.6µM*	-1.6%	i	?
Cc1cc2nc(-c3cccc(Br)c3)c(CC(C)(C)C)n2c(C)c1Br	·	i	·	i	·
CC1(C)CC(=O)C2=C(C1)N(c1ccc(F)cc1)C(N)=C(C#N)C2c1cccs1 (stereo not given)	?	?	18.4µM*	i	1.2%
CCCCc1c(C)c(C#N)c2nc3ccccc3n2c1NCCN(C)C	?	i	23.1µM*	i	-21.6%
O=C(COC(=O)/C=C/c1ccc([N+](=O)[O-])cc1)NC(c1ccccc1)c1ccccc1	20.4%	i	23.1µM*	i	-3.4%
O=C(NNc1ccc(C(F)(F)F)cc1[N+](=O)[O-])c1ccc(NS(=O)(=O)c2ccc(F)cc2)cc1	-49.3%	i	24.4%	i	20.6µM*
O=C(CSC(=S)N1CCSCC1)c1ccc(Cl)cc1	1.6%	9.2µM*	?	8.2µM*	?
NC(N)=NS(=O)(=O)c1ccc(N/C=C/C(=O)c2ccc(Cl)c(Cl)c2)cc1	14.6µM*	i	?	i	3.5%
COc1ccc(CC(=O)Nc2nnc3n2CCS3)cc1	·	i	·	i	·
